The source made the active and inactive calls. How the source made its calls: active means hit-call score of the fitted dose curve at least 0.9, where 1 is the maximum; inactive means score below 0.9.
Columns and labels:
[1] = CEETOX_H295R_PROG: CeeTox H295R High-throughput Steroidogenesis Assay for Progesterone (PROG) (AID 2283442); conditions: actives raise or lower the signal;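 further: human H295R adrenal cells primed with 10 µM forskolin before dosing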
How it was run: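 Measured analyte is progesterone secreted by H295R cells at 48 h of chemical treatment, following 10 uM forskolin priming. Quantitation used HPLC-MS/MS against a 7-point standard curve; cytotoxicity was checked by MTT absorbance.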

[2] = read-out: Tumor necrosis factor receptor superfamily member 6 (Homo sapiens) (UniProt P25445); test: LTEA_HepaRG_FAS: Life Technologies and Expression Analysis (LTEA) Assay for Fas cell surface death receptor (FAS) using HepaRG (AID 2283447); conditions: mRNA level, 48 h; actives raise or lower the signal
How it was run: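 Differentiated human HepaRG cells, pre-cultured 48 h, were exposed in duplicate for 48 h to 8-point half-log concentrations (top 100 uM, 0.5% DMSO) in serum-free induction medium; FAS mRNA measured by qRT-PCR, normalized to ACTB/GAPDH/POLR2A, bidirectional fit versus DMSO.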

[3] = read-out: Cyclin D2 (CCND2), CCND2 (gene 894); test: LTEA_HepaRG_CCND2: Life Technologies and Expression Analysis (LTEA) Assay for Cyclin D2 (CCND2) using HepaRG (AID 2283449); conditions: mRNA level, 48 h; actives raise or lower the signal;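 further: CCND2 transcript measured by TaqMan qRT-PCR and normalised to three housekeeping genes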
How it was run: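 Differentiated human HepaRG cells were exposed for 48 h in serum-free induction medium to eight half-log concentrations topping at 100 uM (0.5% DMSO vehicle). CCND2 mRNA was quantified by TaqMan qRT-PCR, normalised to ACTB, GAPDH and POLR2A, and fitted bidirectionally against DMSO.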

[4] = read-out: Cyclin Dependent Kinase Inhibitor 1A (CDKN1A), CDKN1A (gene 1026); test: LTEA_HepaRG_CDKN1A: Life Technologies and Expression Analysis (LTEA) Assay for Cyclin Dependent Kinase Inhibitor 1A (CDKN1A) using HepaRG (AID 2283450); conditions: mRNA level, 48 h; actives raise or lower the signal
How it was run: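 Gain or loss of CDKN1A transcript is scored by bidirectional fitting against 0.5% DMSO vehicle. Human HepaRG cultures receive chemicals for 48 h across an 8-point series peaking at 100 uM; expression comes from qRT-PCR.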

[5] = read-out: Cyclin D1 (CCND1), CCND1 (gene 595); test: LTEA_HepaRG_CCND1: Life Technologies and Expression Analysis (LTEA) Assay for Cyclin D1 (CCND1) using HepaRG (AID 2283451); conditions: mRNA level, 48 h; actives raise or lower the signal;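 on AC50: TaqMan qRT-PCR transcript level normalised to ACTB GAPDH and POLR2A housekeeping genes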
How it was run: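 Expression change is measured by qRT-PCR in HepaRG cells after 48 h treatment across eight concentrations topping at 100 uM, with duplicate wells and DMSO (0.5%) serving as baseline for bidirectional fitting.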

[6] = read-out: flavin-containing dimethylaniline monooxygenases 3 (FMO3), FMO3 (gene 2328); test: LTEA_HepaRG_FMO3: Life Technologies and Expression Analysis (LTEA) Assay for flavin-containing dimethylaniline monooxygenases 3 (FMO3) using HepaRG (AID 2283453); conditions: mRNA level, 48 h; actives raise or lower the signal;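 on AC50: FMO3 transcript by TaqMan qRT-PCR normalized to ACTB GAPDH and POLR2A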
How it was run: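 HepaRG, 48 h exposure, 8-pt half-log series from 100 uM, 0.5% DMSO vehicle, duplicates; FMO3 transcript by Fluidigm TaqMan qRT-PCR, housekeeping-normalized; gain/loss fit vs DMSO.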

[7] = read-out: Cytochrome P450 (CYP1A1), CYP1A1 (gene 1543); test: LTEA_HepaRG_CYP1A1: Life Technologies and Expression Analysis (LTEA) Assay for Cytochrome P450 (CYP1A1) using HepaRG (AID 2283454); conditions: mRNA level, 48 h; actives raise or lower the signal
How it was run: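 Using HepaRG cultures with 0.5% DMSO as vehicle, eight-concentration exposures (max 100 uM) lasted 48 h. Transcript levels were measured by TaqMan qRT-PCR and normalized to ACTB, GAPDH and POLR2A.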

[8] = read-out: CFLAR gene, CFLAR (gene 8837); test: LTEA_HepaRG_CFLAR: Life Technologies and Expression Analysis (LTEA) Assay for CFLAR gene using HepaRG (AID 2283455); conditions: mRNA level, 48 h; actives raise or lower the signal
How it was run: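 HepaRG cells were plated for 48 h, switched to serum-free induction medium, then exposed in duplicate for 48 h to 8 concentrations (top 100 uM, half-log steps, 0.5% DMSO). CFLAR mRNA was measured by qRT-PCR, normalized to ACTB, GAPDH and POLR2A.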

[9] = read-out: Forkhead box O3 (FOXO3), FOXO3 (gene 2309); test: LTEA_HepaRG_FOXO3: Life Technologies and Expression Analysis (LTEA) Assay for Forkhead box O3 (FOXO3) using HepaRG (AID 2283459); conditions: mRNA level, 48 h; actives raise or lower the signal
How it was run: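 Differentiated human HepaRG cells in serum-free induction medium were exposed in duplicate for 48 h to eight half-log concentrations up to 100 uM in 0.5% DMSO. FOXO3 mRNA was quantified by qRT-PCR, normalized to ACTB, GAPDH and POLR2A, with bidirectional fitting versus DMSO.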

[10] = read-out: ABC Transporter (ABCB1), ABCB1 (gene 5243); test: LTEA_HepaRG_ABCB1: Life Technologies and Expression Analysis (LTEA) Assay for ABC Transporter (ABCB1) using HepaRG (AID 2283460); conditions: mRNA level, 48 h; actives raise or lower the signal
How it was run: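 Differentiated human HepaRG cells, plated 48 h then switched to serum-free induction medium, were exposed in duplicate to eight half-log concentrations up to 100 uM in 0.5% DMSO for 48 h. ABCB1 mRNA was measured by TaqMan qRT-PCR, normalized to ACTB/GAPDH/POLR2A.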

[11] = read-out: growth arrest and DNA damage 45 (GADD45B), GADD45B (gene 4616); test: LTEA_HepaRG_GADD45B: Life Technologies and Expression Analysis (LTEA) Assay for growth arrest and DNA damage 45 (GADD45B) using HepaRG (AID 2283461); conditions: mRNA level, 48 h; actives raise or lower the signal
How it was run: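 Human HepaRG monolayers receive chemicals for 48 h at eight half-log concentrations, highest 100 uM, in 0.5% DMSO. Expression is measured by TaqMan qRT-PCR and normalized to ACTB, GAPDH and POLR2A.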

[12] = read-out: ABC Transporter (ABCC3), ABCC3 (gene 8714); test: LTEA_HepaRG_ABCC3: Life Technologies and Expression Analysis (LTEA) Assay for ABC Transporter (ABCC3) using HepaRG (AID 2283462); conditions: mRNA level, 48 h; actives raise or lower the signal
How it was run: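 Transcriptional change of ABCC3 in HepaRG after 48 h treatment, determined by qRT-PCR normalized to endogenous controls. Concentrations spanned eight half-log steps to 100 uM in 0.5% DMSO.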

[13] = read-out: ABC Transporter (ABCC2), ABCC2 (gene 1244); test: LTEA_HepaRG_ABCC2: Life Technologies and Expression Analysis (LTEA) Assay for ABC Transporter (ABCC2) using HepaRG (AID 2283464); conditions: mRNA level, 48 h; actives raise or lower the signal
How it was run: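 After plating and 48 h culture, HepaRG medium is replaced with serum-free induction medium and chemicals are added (8 concentrations, max 100 uM, 0.5% DMSO) for 48 h. Total RNA then undergoes qRT-PCR for ABCC2 with housekeeping normalization.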

[14] = read-out: Fatty acid synthase (Homo sapiens) (UniProt P49327); test: LTEA_HepaRG_FASN: Life Technologies and Expression Analysis (LTEA) Assay for Fatty Acid Synthase (FASN) using HepaRG (AID 2283448); conditions: mRNA level, 48 h; actives raise or lower the signal
How it was run: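 Differentiated human HepaRG cells were exposed for 48 h in serum-free induction medium to eight half-log concentrations up to 100 uM in 0.5% DMSO, in duplicate. FASN mRNA was quantified by TaqMan qRT-PCR, normalized to ACTB/GAPDH/POLR2A, and fitted bidirectionally against DMSO.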

[15] = read-out: catalase (CAT), CAT (gene 847); test: LTEA_HepaRG_CAT: Life Technologies and Expression Analysis (LTEA) Assay for catalase (CAT) using HepaRG (AID 2283452); conditions: mRNA level, 48 h; actives raise or lower the signal
How it was run: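 Differentiated HepaRG cells in serum-free induction medium were dosed 48 h in duplicate, eight half-log concentrations from 100 uM in 0.5% DMSO. Transcript measured by TaqMan qRT-PCR, normalised to ACTB/GAPDH/POLR2A, fitted bidirectionally against DMSO.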

[16] = read-out: ABC Transporter (ABCB11), ABCB11 (gene 8647); test: LTEA_HepaRG_ABCB11: Life Technologies and Expression Analysis (LTEA) Assay for ABC Transporter (ABCB11) using HepaRG (AID 2283463); conditions: mRNA level, 48 h; actives raise or lower the signal
How it was run: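 Differentiated human HepaRG cells were exposed for 48 h in serum-free induction medium to eight half-log concentrations up to 100 uM in 0.5% DMSO. ABCB11 mRNA was quantified by qRT-PCR, normalized to ACTB, GAPDH and POLR2A, and fitted bidirectionally versus DMSO.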

[17] = read-out: Forkhead box O1 (FOXO1), FOXO1 (gene 2308); test: LTEA_HepaRG_FOXO1: Life Technologies and Expression Analysis (LTEA) Assay for Forkhead box O1 (FOXO1) using HepaRG (AID 2283456); conditions: mRNA level, 48 h; actives raise or lower the signal
How it was run: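 Differentiated human HepaRG cells in serum-free induction medium were exposed in duplicate for 48 h to eight half-log concentrations (top 100 uM, 0.5% DMSO). FOXO1 mRNA was measured by TaqMan qRT-PCR, normalised to ACTB, GAPDH and POLR2A, and fitted bidirectionally against DMSO.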

[18] = read-out: growth arrest and DNA damage 45 (GADD45A), GADD45A (gene 1647); test: LTEA_HepaRG_GADD45A: Life Technologies and Expression Analysis (LTEA) Assay for growth arrest and DNA damage 45 (GADD45A) using HepaRG (AID 2283458); conditions: mRNA level, 48 h; actives raise or lower the signal
How it was run: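 Differentiated HepaRG cells were exposed in duplicate for 48 h in serum-free induction medium to 8-point half-log concentrations up to 100 uM in 0.5% DMSO. GADD45A mRNA was measured by TaqMan qRT-PCR, normalized to ACTB, GAPDH and POLR2A, with bidirectional fitting versus DMSO.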

Measured: AC50

Fatty acid synthase (Homo sapiens), sequence (P49327 whole entry, looked up): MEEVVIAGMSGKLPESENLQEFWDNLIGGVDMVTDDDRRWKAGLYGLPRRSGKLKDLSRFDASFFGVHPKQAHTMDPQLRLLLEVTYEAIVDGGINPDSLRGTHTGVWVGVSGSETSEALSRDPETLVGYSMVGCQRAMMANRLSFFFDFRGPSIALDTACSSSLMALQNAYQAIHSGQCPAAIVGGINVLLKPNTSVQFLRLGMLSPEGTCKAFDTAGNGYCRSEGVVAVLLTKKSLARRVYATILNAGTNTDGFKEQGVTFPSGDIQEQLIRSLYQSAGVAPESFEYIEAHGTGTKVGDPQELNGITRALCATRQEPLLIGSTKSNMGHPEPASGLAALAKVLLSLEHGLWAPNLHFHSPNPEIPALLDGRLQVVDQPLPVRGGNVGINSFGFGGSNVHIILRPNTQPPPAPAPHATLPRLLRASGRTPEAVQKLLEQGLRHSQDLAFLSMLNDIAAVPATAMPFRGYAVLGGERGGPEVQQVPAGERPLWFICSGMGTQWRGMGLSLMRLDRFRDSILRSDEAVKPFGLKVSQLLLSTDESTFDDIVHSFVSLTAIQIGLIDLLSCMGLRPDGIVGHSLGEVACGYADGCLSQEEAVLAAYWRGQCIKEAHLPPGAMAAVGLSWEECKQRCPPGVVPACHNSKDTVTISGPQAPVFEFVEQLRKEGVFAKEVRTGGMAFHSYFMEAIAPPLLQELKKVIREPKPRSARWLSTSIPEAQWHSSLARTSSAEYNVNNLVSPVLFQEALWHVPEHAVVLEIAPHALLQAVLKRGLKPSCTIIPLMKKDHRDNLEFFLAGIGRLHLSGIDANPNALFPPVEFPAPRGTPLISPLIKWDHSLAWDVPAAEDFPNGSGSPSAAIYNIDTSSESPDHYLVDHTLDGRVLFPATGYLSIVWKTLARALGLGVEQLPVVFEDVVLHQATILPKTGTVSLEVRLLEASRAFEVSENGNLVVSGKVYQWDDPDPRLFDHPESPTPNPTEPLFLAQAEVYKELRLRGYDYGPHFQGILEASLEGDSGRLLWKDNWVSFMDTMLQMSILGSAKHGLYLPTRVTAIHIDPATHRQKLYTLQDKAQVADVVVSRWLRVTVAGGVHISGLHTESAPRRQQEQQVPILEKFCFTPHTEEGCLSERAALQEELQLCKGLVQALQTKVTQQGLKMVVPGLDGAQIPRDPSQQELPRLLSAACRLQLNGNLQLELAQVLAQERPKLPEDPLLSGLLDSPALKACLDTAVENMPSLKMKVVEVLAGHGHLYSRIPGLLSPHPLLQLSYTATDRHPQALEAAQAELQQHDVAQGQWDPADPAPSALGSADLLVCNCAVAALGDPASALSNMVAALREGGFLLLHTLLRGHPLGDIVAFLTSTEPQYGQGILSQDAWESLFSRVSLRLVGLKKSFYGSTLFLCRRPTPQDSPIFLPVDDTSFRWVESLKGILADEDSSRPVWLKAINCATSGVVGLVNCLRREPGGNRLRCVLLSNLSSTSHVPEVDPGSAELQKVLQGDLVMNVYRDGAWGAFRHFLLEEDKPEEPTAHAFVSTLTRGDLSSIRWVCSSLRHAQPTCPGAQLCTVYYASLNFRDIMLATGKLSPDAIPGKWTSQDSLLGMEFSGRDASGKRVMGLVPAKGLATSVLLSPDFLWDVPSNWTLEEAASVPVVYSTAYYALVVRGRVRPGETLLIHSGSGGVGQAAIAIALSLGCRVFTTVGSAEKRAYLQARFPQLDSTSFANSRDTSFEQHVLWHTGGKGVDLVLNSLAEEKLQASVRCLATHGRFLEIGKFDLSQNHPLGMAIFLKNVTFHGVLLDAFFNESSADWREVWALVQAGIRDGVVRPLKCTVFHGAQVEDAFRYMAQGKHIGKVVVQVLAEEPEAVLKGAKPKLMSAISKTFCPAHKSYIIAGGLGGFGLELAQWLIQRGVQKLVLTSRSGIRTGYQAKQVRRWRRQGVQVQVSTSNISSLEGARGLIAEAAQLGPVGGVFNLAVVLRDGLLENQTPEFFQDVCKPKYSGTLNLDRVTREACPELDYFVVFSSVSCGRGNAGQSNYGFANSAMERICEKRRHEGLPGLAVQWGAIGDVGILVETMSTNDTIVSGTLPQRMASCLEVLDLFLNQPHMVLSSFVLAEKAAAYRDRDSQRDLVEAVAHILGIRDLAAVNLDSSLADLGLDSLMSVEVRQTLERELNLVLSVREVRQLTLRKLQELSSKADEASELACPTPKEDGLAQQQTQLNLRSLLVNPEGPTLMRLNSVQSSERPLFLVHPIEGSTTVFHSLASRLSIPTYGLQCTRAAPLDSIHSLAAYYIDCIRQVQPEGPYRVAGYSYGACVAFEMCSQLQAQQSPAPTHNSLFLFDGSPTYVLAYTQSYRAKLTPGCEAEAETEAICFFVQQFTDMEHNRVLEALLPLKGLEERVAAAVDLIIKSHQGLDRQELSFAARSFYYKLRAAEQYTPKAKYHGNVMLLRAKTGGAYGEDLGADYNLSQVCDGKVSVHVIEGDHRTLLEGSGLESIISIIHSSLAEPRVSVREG

Oc1ccc(C(c2ccc(O)cc2)C(Cl)(Cl)Cl)cc1
inactive: [2] | [3] | [4] | [7] | [8] | [10] | [12]
active: [1] 0.848 µM | [5] 89.2 µM | [6] 94 µM | [9] 82.9 µM | [11] 93.8 µM | [13] 83.1 µM

COc1c(Cl)ccc(Cl)c1C(=O)O
not listed: [1] | [2] | [17] | [18]
inactive: all other assays above

N#CSCSc1nc2ccccc2s1
active: [7] 49.4 µM | [16] 63.3 µM
not listed: [1] | [14] | [15] | [17] | [18]
inactive: all other assays above

CCCOC(=O)NCCCN(C)C
not listed: [1] | [15] | [17] | [18]
inactive: all other assays above

CCCCC(CC)COC(=O)c1ccccc1C(=O)O (stereo unspecified)
active: [7] 77.2 µM | [10] 74.9 µM | [16] 41.9 µM
not listed: [1] | [14] | [15] | [17] | [18]
inactive: all other assays above

CCOC(=O)NCCOc1ccc(Oc2ccccc2)cc1
active: [2] 85.4 µM | [4] 83.4 µM | [6] 96 µM | [7] 50 µM | [17] 88.5 µM | [10] 84.4 µM | [16] 71.2 µM
not listed: [1] | [14] | [15] | [18]
inactive: all other assays above

O=C(c1ccc(O)cc1O)c1ccc(O)cc1O
not listed: [1] | [15] | [17]
inactive: all other assays above

CCCN(CCC)c1c([N+](=O)[O-])cc(C(F)(F)F)c(N)c1[N+](=O)[O-]
inactive: [2] | [4] | [5] | [6] | [8] | [11] | [12]
active: [7] 9.51 µM | [9] 50 µM | [10] 18 µM | [16] 22 µM | [13] 25.4 µM

O=C(c1ccccc1)C1CCCCC1
not listed: [1] | [15] | [17]
inactive: all other assays above

CCOC(=O)C(C)Oc1ccc(Oc2nc3ccc(Cl)cc3o2)cc1 (stereo unspecified)
active: [7] 56.7 µM | [16] 9.92 µM
not listed: [1] | [3] | [14] | [15] | [18]
inactive: all other assays above

CCCOC(=O)c1ccc(C(=O)OCCC)nc1
active: [7] 24.8 µM
not listed: [1] | [14] | [17] | [18]
inactive: all other assays above

CCSC(=O)N(CC(C)C)CC(C)C
active: [7] 50 µM
not listed: [1] | [14] | [15] | [17] | [18]
inactive: all other assays above

COC(=O)c1ccccc1C(=O)O
not listed: [1] | [15] | [17]
inactive: all other assays above

Cc1nn(C)c(Oc2ccccc2)c1C=NOCc1ccc(C(=O)OC(C)(C)C)cc1
active: [2] 8.31 µM | [4] 6.99 µM | [5] 83.9 µM | [6] 2.87 µM | [7] 19.6 µM | [10] 9.19 µM | [12] 1.24 µM | [16] 3.08 µM
inactive: [14] | [8] | [9] | [11] | [13]
